# According to the supplement of paper PMC9801561:
# ± gives the standard deviation of the averaged measurements.
# Columns and labels:
# [1] = test system: Escherichia coli Nissle 1917; test: area under OmniLog respiration curve over 48 h (OmniLog units x h); higher = more growth / nutrient utilisation; extreme values may be limits of the assay; conditions: incubation: 48 h, 37 °C
# [2] = test system: Escherichia coli Nissle 1917; test: DuctApe activity index of respiration/growth curve (0 no growth to 9 maximum) (index 0-9); higher = more growth / nutrient utilisation, active = 3 or more; extreme values may be limits of the assay; conditions: incubation: 48 h, 37 °C
# [3] = nutrient role: sole phosphorus source (pyruvate carbon)
# [4] = nutrient role: C-Source, carboxylic acid
# [5] = nutrient role: sole nitrogen source (pyruvate carbon)
# [6] = nutrient role: C-Source, carbohydrate
# [7] = nutrient role: sole sulfur source (pyruvate carbon)
# [8] = nutrient role: C-Source, amino acid
# 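For DuctApe activity index of respiration/growth curve (0 no growth to 9 maximum) in this document: biolog PM4 phosphorus and sulfur plates, tetrazolium violet dye reduction read in the OmniLog every 15 min, kinetic curves scored by DuctApe, each plate run in triplicate.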
smiles,measurement,setting,value
Cc1cn([C@H]2C[C@H](OP(=O)(O)O)[C@@H](CO)O2)c(=O)[nH]c1=O [Thymidine 3`-Monophosphate],area under OmniLog respiration curve,[1]; [3],8940 ± 450
same,DuctApe activity index,[2]; [3],8.67 (active)
CCC(=O)O [Propionic acid],area under OmniLog respiration curve,[1]; [4],7450 ± 300
same,DuctApe activity index,[2]; [4],8 (active)
NCCOP(=O)(O)O [O-Phosphoryl-Ethanolamine],area under OmniLog respiration curve,[1]; [3],8740 ± 290
same,DuctApe activity index,[2]; [3],8.67 (active)
C[C@H](N)C(=O)N[C@@H](Cc1cnc[nH]1)C(=O)O,area under OmniLog respiration curve,[1]; [5],6900 ± 1400
same,DuctApe activity index,[2]; [5],7.67 (active)
O=C(O)CO [Glycolic acid],area under OmniLog respiration curve,[1]; [4],7210 ± 370
same,DuctApe activity index,[2]; [4],7.67 (active)
Nc1ccn([C@@H]2O[C@H](CO)[C@@H](OP(=O)(O)O)[C@H]2O)c(=O)n1 [Cytidine 3`-Monophosphate],area under OmniLog respiration curve,[1]; [3],4.72
same,DuctApe activity index,[2]; [3],0 (inactive)
O=C[C@H](O)[C@@H](O)[C@H](O)[C@H](O)CO[C@@H]1O[C@H](CO)[C@@H](O)[C@H](O)[C@H]1O [Gentiobiose],area under OmniLog respiration curve,[1]; [6],475 ± 820
same,DuctApe activity index,[2]; [6],1 (inactive)
OCC1OC(OC2C(CO)OC(O)C(O)C2O)C(O)C(O)C1O [D-Cellobiose],area under OmniLog respiration curve,[1]; [6],963 ± 760
same,DuctApe activity index,[2]; [6],1.33 (inactive)
OC[C@H]1O[C@@H](Oc2ccc(O)cc2)[C@H](O)[C@@H](O)[C@@H]1O [Arbutin],area under OmniLog respiration curve,[1]; [6],4.72
same,DuctApe activity index,[2]; [6],0 (inactive)
OC1OC[C@@H](O)[C@H](O)[C@H]1O (stereo partly drawn) [D-Xylose],area under OmniLog respiration curve,[1]; [6],9160 ± 580
same,DuctApe activity index,[2]; [6],8.67 (active)
O=C(O)CC[C@@H](C(=O)O)N1C(=O)c2ccccc2C1=O [N-Phthaloyl-L-Glutamic acid],area under OmniLog respiration curve,[1]; [5],4540 ± 1100
same,DuctApe activity index,[2]; [5],6 (active)
COC(=O)C(C)=O [Methylpyruvate],area under OmniLog respiration curve,"[1]; nutrient role: C-Source, ester",8530 ± 550
same,DuctApe activity index,"[2]; nutrient role: C-Source, ester",8.33 (active)
OCC(O)C(O)C(O)CO (stereo not drawn) [Adonitol],area under OmniLog respiration curve,[1]; [6],2610 ± 350
same,DuctApe activity index,[2]; [6],5 (active)
NCCS(=O)O [Hypotaurine],area under OmniLog respiration curve,[1]; [7],7620 ± 90
same,DuctApe activity index,[2]; [7],8 (active)
O=C(O)[C@@H](O)[C@H](O)[C@H](O)[C@@H](O)C(=O)O [Mucic acid],area under OmniLog respiration curve,[1]; [4],8240 ± 630
same,DuctApe activity index,[2]; [4],8.33 (active)
Nc1ncnc2c1ncn2[C@@H]1O[C@H](CO)[C@@H](OP(=O)(O)O)[C@H]1O [Adenosine 3`-Monophosphate],area under OmniLog respiration curve,[1]; [3],9700 ± 640
same,DuctApe activity index,[2]; [3],9 (active)
NCCc1c[nH]cn1 [Histamine],area under OmniLog respiration curve,[1]; [5],5.03 ± 0.54
same,DuctApe activity index,[2]; [5],0 (inactive)
O=C(O)/C=C/C(=O)O [Fumaric acid],area under OmniLog respiration curve,[1]; [4],8610 ± 570
same,DuctApe activity index,[2]; [4],8.33 (active)
O=C(O)CCCCCCCCC(=O)O [Sebacic acid],area under OmniLog respiration curve,[1]; [4],4.72
same,DuctApe activity index,[2]; [4],0 (inactive)
N[C@H](COP(=O)(O)O)C(=O)O [O-Phospho-D-Serine],area under OmniLog respiration curve,[1]; [3],9260 ± 670
same,DuctApe activity index,[2]; [3],8.67 (active)
OC[C@H]1OC(O)[C@@H](O)[C@@H](O)[C@@H]1O (stereo partly drawn) [D-Mannose],area under OmniLog respiration curve,[1]; [6],8430 ± 440
same,DuctApe activity index,[2]; [6],8 (active)
O=P(O)(O)OC(CO)CO [b-Glycerol Phosphate],area under OmniLog respiration curve,[1]; [3],8820 ± 470
same,DuctApe activity index,[2]; [3],8.67 (active)
O=c1[nH]c(=O)c2nc[nH]c2[nH]1 [Xanthine],area under OmniLog respiration curve,[1]; [5],2650 ± 1100
same,DuctApe activity index,[2]; [5],4 (active)
O=S1(=O)CCCC1 [Tetramethylene Sulfone],area under OmniLog respiration curve,[1]; [7],615 ± 500
same,DuctApe activity index,[2]; [7],0 (inactive)
NC(=O)NC1NC(=O)NC1=O (stereo not drawn) [Allantoin],area under OmniLog respiration curve,[1]; [5],500 ± 670
same,DuctApe activity index,[2]; [5],1.67 (inactive)
CC(=O)N[C@H]1[C@H]([C@H](O)[C@H](O)CO)OC(O)(C(=O)O)C[C@@H]1O (stereo partly drawn) [N-Acetyl-Neuraminic acid],area under OmniLog respiration curve,[1]; [4],6140 ± 840
same,DuctApe activity index,[2]; [4],7 (active)
CS(=O)(=O)O [Methane Sulfonic acid],area under OmniLog respiration curve,[1]; [7],5490 ± 300
same,DuctApe activity index,[2]; [7],6.67 (active)
O=C(CO)[C@@H](O)[C@H](O)[C@@H](O)C(=O)O [5-Keto-D-Gluconic acid],area under OmniLog respiration curve,[1]; [4],118 ± 140
same,DuctApe activity index,[2]; [4],0 (inactive)
COC(=O)CCC(=O)O [Mono-Methylsuccinate],area under OmniLog respiration curve,[1]; [4],1170 ± 950
same,DuctApe activity index,[2]; [4],1.33 (inactive)
O=P(O)(O)O [Phosphate],area under OmniLog respiration curve,[1]; [3],9750 ± 430
same,DuctApe activity index,[2]; [3],9 (active)
N[C@H](CS)C(=O)O [D-Cysteine],area under OmniLog respiration curve,[1]; [7],7100 ± 110
same,DuctApe activity index,[2]; [7],7.33 (active)
CS(=O)(=O)CC[C@H](N)C(=O)O [L-Methionine Sulfone],area under OmniLog respiration curve,[1]; [7],31.6 ± 21
same,DuctApe activity index,[2]; [7],0 (inactive)
C[C@H](O)C(=O)O [L-Lactic acid],area under OmniLog respiration curve,[1]; [4],7880 ± 510
same,DuctApe activity index,[2]; [4],8 (active)
CCCC(=O)C(=O)O [a-Keto-Valeric acid],area under OmniLog respiration curve,[1]; [4],4.72
same,DuctApe activity index,[2]; [4],0 (inactive)
O=P(O)(O)OC[C@H]1OC(O)(CO)[C@@H](O)[C@@H]1O (stereo partly drawn) [D-Fructose-6-Phosphate],area under OmniLog respiration curve,[1]; [6],9900 ± 640
same,DuctApe activity index,[2]; [6],9 (active)
N[C@@H](Cc1c[nH]c2ccccc12)C(=O)O [L-Tryptophan],area under OmniLog respiration curve,[1]; [5],3670 ± 1500
same,DuctApe activity index,[2]; [5],4.67 (active)
N[C@@H](COP(=O)(O)O)C(=O)O [O-Phospho-L-Serine],area under OmniLog respiration curve,[1]; [3],8970 ± 510
same,DuctApe activity index,[2]; [3],8.67 (active)
C[C@H](O)[C@@H](N)C(=O)O [D-Threonine],area under OmniLog respiration curve,[1]; [8],291 ± 470
same,DuctApe activity index,[2]; [8],0.667 (inactive)
O=P1(O)OP(=O)(O)OP(=O)(O)O1 [Trimetaphosphate],area under OmniLog respiration curve,[1]; [3],9730 ± 800
same,DuctApe activity index,[2]; [3],9 (active)
